Ten compounds from PubChem BioAssay (EPA / NIEHS) can be followed below.

Active and inactive are the calls of the source. Rule for the calls: active = hit-call score of the fitted dose curve at least 0.9, where 1 is the maximum; inactive = score below 0.9.

By AC50 is commonly meant the concentration at which the activity in the assay is half-maximal.

A short description of the experiment: CCTE_Shafer_MEA_acute_synchrony_index: CCTE's Neural Acute Assay for Synchrony, Shafer Lab (AID 2284027).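 Note: fitted for loss of signal so actives lower synchrony relative to DMSO.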 As to the method: CCTE_Shafer_MEA_acute assay is conducted using Axion Biosystems 48 well microelectrode array (MEA) plates and Maestro recording system. Each well of the MEA plate contains a grid of 16 microelectrodes embedded in the culture surface. Electrically active cells, such as neurons, can be cultured over the electrodes, and electrical activity in these cells can be recorded extracellularly. The spontaneous firing of neurons is captured from each electrode on a microsecond timescale providing both temporally and spatially precise data. […] The CCTE_Shafer_MEA_acute assay uses primary cultures of rat cortical neurons. As these cultures mature over time, neural networks develop functional activity and form cohesive networks in which electrical activity can be highly coordinated. Baseline 40-minute recordings are made on days post-plating 13 or 15, followed by a secondary 40-minute recording after chemical exposure.CCTE_Shafer_MEA_acute_synchrony_index is a component of the CCTE_Shafer_MEA_acute assay. It measures the synchrony of the neural network as a unitless measure between 0 (low synchrony) to 1 (high synchrony) during a recording in a microelectrode array (MEA) using Axion Biosystems Maestro 768 channel amplifier with the AxIS adaptive spike detector. The recordings before and after chemical treatment are used to calculate a percent change in the synchrony index in each well.Data from the assay component CCTE_Shafer_MEA_acute_synchrony_index was analyzed into 1 assay endpoint. This assay endpoint, CCTE_Shafer_MEA_acute_synchrony_index, was analyzed in the negative analysis fitting direction relative to DMSO as the negative control and baseline of activity. Using a type of functional reporter, gain or loss-of-signal activity can be used to understand electrical activity.
Spontaneous activity in the cortical cultures was recorded using an Axion Biosystems Maestro 768 channel amplifier and Axion Integrated Studios (AxIS) v1.8 (or later) software. The amplifier recorded from all channels simultaneously (gain = 1200 x; sampling rate = 12.5 kHz/channel): raw signals were filtered with a Butterworth band-pass filter (300-5000 Hz), which filters out slower local field potentials leaving only fast potentials, i.e., "spikes", arising from extracellular currents associated with action potentials (Pine 2006; Wheeler and Nam 2011). On-line spike detection of filtered signals was conducted with the AxIS adaptive spike detector, using a threshold of 8x the root mean squared (rms) noise on each channel. Any electrodes with rms noise levels greater than 5 uV were grounded (e.g., no data were recorded). Once grounded, an electrode was grounded for the duration of the experiment. All recordings were conducted at 37 C. Wells were deemed usable if on the day of the exposure >/= 10 electrodes were active (defined as >/= 5 spikes/min). On DIV 13 or 15, a minimum of three wells from one cortical culture preparation were treated with each compound (0.03-40 uM). Prior to recording baseline activity, each mwMEA plate was placed in the Maestro at 37 C and allowed to sit for 20 min while firing rates stabilized. Baseline activity (40 min) was recorded before the addition of each compound. An additional 40 min of spontaneous activity was recorded in the presence of each compound. Changes in network parameters relative to baseline were assessed following compound treatment.
Turning to `C=CC(C)(O)CCC=C(C)C` (stereo not given), the result was inactive. Consider `COCCc1ccc(OCC(O)CNC(C)C)cc1` (stereo not given), for which the result was inactive. On the same count and under the same terms, the same measure for `CN(C)C(=S)SC(=S)N(C)C`: “inactive”. For the compound `Oc1c(Cl)cc(Cl)c(Cl)c1Cc1c(O)c(Cl)cc(Cl)c1Cl`, the AC50 is 0.203 µM (active). With `CC1(C)CCC[C@]2(C)[C@H]3CCO[C@]3(C)CC[C@@H]12`, the result was inactive.

In the case of `O=C(Nc1ccc2c(O)c(N=Nc3ccc(N=Nc4ccc(S(=O)(=O)O)cc4)cc3)c(S(=O)(=O)O)cc2c1)c1ccccc1`, the AC50 was 15 µM (active). With `CCOC(=O)C(C#N)=C(c1ccccc1)c1ccccc1`, the compound was classed as inactive. As for `CCCCCCC(CO)CCCC` (stereo not given), the AC50 is 4.68 µM (active). For `CC(CN=Cc1ccccc1O)N=Cc1ccccc1O` (stereo not given), the outcome was inactive.

Take `O=CN1CCOCC1`: the compound was called inactive.
